Experimental data reported in PubChem BioAssay (Tox21).
Records with an inconclusive call do not appear. A call without a number means that no potency is given here. The source made the active and inactive calls. Unless noted, calls follow the shape of the dose curve; as a rule, active = well fitted curve in the direction sought with a large enough effect in the repeat runs; inconclusive = weak or mixed curves; inactive = no such curve, though single readings can be large; an effect the other way counts as inactive or inconclusive.

Tests used:
[1] = qHTS assay to identify small molecule antagonists of the thyroid receptor (TR) signaling pathway - cell viability counter screen (AID 743064); also: nearly all actives have a fitted effect of over 50% in size; also: potency is read from the fitted curve at half-maximal effect
Summary of the method: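 Same-well viability check: GH3.TRE-Luc cells stimulated with 1 nM T3 alongside test compound for 23.5 h, followed by CellTiter-Fluor fluorescence.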

[2] = qHTS assay to identify small molecule antagonists of the thyroid receptor (TR) signaling pathway (AID 743065); also: series mostly up to about 70 µM; nearly all actives have a fitted effect of over 55% in size
Summary of the method: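 GH3.TRE-Luc rat pituitary cells (two TREs driving luciferase) were dosed with compound, then stimulated with 1 nM T3 (final) for 23.5 h at 37 C. ONE-Glo luminescence was the read-out, with CellTiter-Fluor fluorescence as the cytotoxicity counter-screen.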

[3] = test system: thyroid hormone receptor (rat, GH3 cells); test: qHTS assay to identify small molecule agonists of the thyroid receptor (TR) signaling pathway (AID 743066; calls by dose curve)
[4] = qHTS assay to identify small molecule antagonists of the estrogen receptor alpha (ER-alpha) signaling pathway - cell viability counter screen (AID 743074; calls by dose curve;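 also: HEK293 cells carrying ER-alpha-UAS-bla reporter stimulated with 17beta-estradiol; nearly all actives have a fitted effect of over 45% in size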)
[5] = qHTS assay to identify small molecule antagonists of the estrogen receptor alpha (ER-alpha) signaling pathway using the BG1 cell line - cell viability counter screen (AID 743081);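 also: compound given together with 17beta-estradiol as the ER stimulus; series mostly up to about 70 µM; nearly all actives have a fitted effect of over 45% in size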
Aromatase (Homo sapiens) = Aromatase (Homo sapiens) (UniProt P11511); test: qHTS assay to identify aromatase inhibitors (AID 743083); also: series mostly up to about 70 µM; nearly all actives have a fitted effect of over 55% in size
[6] = qHTS assay to identify aromatase inhibitors - cell viability counter screen (AID 743084);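 also: cells stimulated with testosterone during compound exposure; nearly all actives have a fitted effect of over 55% in size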; also: potency is read from the fitted curve at half-maximal effect
[7] = target: Aryl hydrocarbon receptor (Homo sapiens) (UniProt P35869); test: qHTS assay to identify small molecule that activate the aryl hydrocarbon receptor (AhR) signaling pathway (AID 743085);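 also: HG2L7.5c1 human HepG2 liver cells with stably integrated DRE-driven firefly reporter; series mostly up to about 70 µM; nearly all actives have a fitted effect of over 15% in size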
Summary of the method: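 Reporter assay in engineered HepG2 line HG2L7.5c1, whose plasmid carries twenty dioxin responsive elements upstream of firefly luciferase. Treatment lasted 24 h at 37C; ONE-Glo luminescence gauged induction.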

[8] = qHTS assay to identify small molecule that activate the aryl hydrocarbon receptor (AhR) signaling pathway - cell viability counter screen (AID 743086); also: nearly all actives have a fitted effect of over 45% in size; also: potency is read from the fitted curve at half-maximal effect
Summary of the method: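 HepG2-AhR-luc (HG2L7.5c1) cells, 4000/well, treated 24 h at 37 C with compound; viability measured as CellTiter-Fluor fluorescence after 30 min in the same wells as the luciferase read.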

[9] = target: Peroxisome proliferator-activated receptor gamma (Homo sapiens) (UniProt P37231); test: qHTS assay to identify small molecule agonists of the peroxisome proliferator-activated receptor gamma (PPARg) signaling pathway (AID 743094; active = well fitted activation curve with a large enough effect in the signal ratio in the repeat runs, not every such curve was filed as active; the % refers to the signal ratio)
Summary of the method: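 Following 5 h plating at 37C, PPARg-bla HEK293H cells receive compound or DMSO for 17 h; fluorescence intensity is recorded after LiveBLAzer B/G loading for 1 h at room temperature.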

[10] = target: Peroxisome proliferator-activated receptor gamma (Homo sapiens) (UniProt P37231); test: qHTS assay to identify small molecule antagonists of the peroxisome proliferator-activated receptor gamma (PPARg) signaling pathway (AID 743191; calls by dose curve; also: series mostly up to about 63 µM; nearly all actives have a fitted effect of over 30% in size)
Summary of the method: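 GeneBLAzer PPARg UAS-bla HEK293H cells, 5 h post-plating, exposed to compounds 17 h at 37C. LiveBLAzer B/G FRET substrate added for 1 h at room temperature; beta-lactamase reporter read by fluorescence intensity.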

[11] = qHTS assay to identify small molecule antagonists of the peroxisome proliferator-activated receptor gamma (PPARg) signaling pathway - cell viability counter screen (AID 743194); details: Potency: co-treated with 50 nM rosiglitazone; also: nearly all actives have a fitted effect of over 55% in size
Summary of the method: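 Cytotoxicity counter screen in PPARg-bla HEK293H cells, same wells as reporter assay. Compounds plus 50 nM rosiglitazone (final) for 17 h at 37 C, then viability read by CellTiter-Glo luminescence.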

[12] = qHTS assay for small molecule agonists of the antioxidant response element (ARE) signaling pathway (AID 743202; active = well fitted activation curve with a large enough effect in the signal ratio in the repeat runs, not every such curve was filed as active; the % refers to the signal ratio)
Summary of the method: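 ARE-bla HepG2 cells (beta-lactamase reporter under the antioxidant response element), plated 5 hours, then exposed to compounds 16 hours at 37 C. LiveBLAzer B/G FRET substrate added for 2 hours at room temperature; fluorescence intensity read.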

[13] = qHTS assay for small molecule agonists of the antioxidant response element (ARE) signaling pathway - cell viability counter screen (AID 743203; calls by dose curve; also: nearly all actives have a fitted effect of over 55% in size)
Summary of the method: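 Compounds in DMSO were pinned onto ARE-bla HepG2 cells plated 5 hrs earlier at 2,000 cells/well. Sixteen hours later at 37C/5% CO2, CellTiter-Glo was added and luminescence measured after 30 min at room temperature.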

[14] = qHTS assay for small molecule activators of the heat shock response signaling pathway - cell viability counter screen (AID 743209); also: nearly all actives have a fitted effect of over 50% in size
Summary of the method: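 Counter screen for cytotoxicity in HeLa HSE-bla reporter cells. Treatment was 5 h at 37 C; viability was detected by luminescent ATP assay (CellTiter-Glo) in the same wells as the beta-lactamase read.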

[15] = qHTS assay for small molecule activators of the heat shock response signaling pathway (AID 743210; active = well fitted activation curve with a large enough effect in the signal ratio in the repeat runs, with a control signal flat, not every such curve was filed as active; the % refers to the signal ratio; also: series mostly up to about 63 µM)
Summary of the method: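 HSE-bla HeLa cells (beta-lactamase reporter under heat shock response elements), plated overnight, then exposed to compounds 5 h at 37 C; LiveBLAzer B/G FRET substrate added, 2.5 h at room temperature, fluorescence intensity read.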

[16] = target: Estrogen receptor (Homo sapiens) (UniProt P03372); test: qHTS assay to identify small molecule agonists of the estrogen receptor alpha (ER-alpha) signaling pathway (AID 743075; calls by dose curve;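 also: HEK293 GripTite cells with ER-alpha and UAS-driven beta-lactamase reporter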)
[17] = target: Estrogen receptor (Homo sapiens) (UniProt P03372); test: qHTS assay to identify small molecule agonists of the estrogen receptor alpha (ER-alpha) signaling pathway using the BG1 cell line (AID 743079); also: nearly all actives have a fitted effect of over 20% in size
[18] = qHTS assay to identify small molecule antagonists of the estrogen receptor alpha (ER-alpha) signaling pathway using the BG1 cell line (AID 743080; calls by dose curve;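 also: BG1 cells stimulated with 17beta-estradiol alongside compound; series mostly up to about 70 µM; nearly all actives have a fitted effect of over 25% in size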)
Summary of the method: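 After 5 days in phenol-red-free 10% charcoal-stripped FBS medium, BG1-Luc-4E2 cells were seeded, left 24 h at 37 C, co-treated with compounds and 17beta-estradiol for 21.5 h, then assayed for viability and luciferase.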

Aromatase (Homo sapiens), sequence (P11511 whole entry, looked up): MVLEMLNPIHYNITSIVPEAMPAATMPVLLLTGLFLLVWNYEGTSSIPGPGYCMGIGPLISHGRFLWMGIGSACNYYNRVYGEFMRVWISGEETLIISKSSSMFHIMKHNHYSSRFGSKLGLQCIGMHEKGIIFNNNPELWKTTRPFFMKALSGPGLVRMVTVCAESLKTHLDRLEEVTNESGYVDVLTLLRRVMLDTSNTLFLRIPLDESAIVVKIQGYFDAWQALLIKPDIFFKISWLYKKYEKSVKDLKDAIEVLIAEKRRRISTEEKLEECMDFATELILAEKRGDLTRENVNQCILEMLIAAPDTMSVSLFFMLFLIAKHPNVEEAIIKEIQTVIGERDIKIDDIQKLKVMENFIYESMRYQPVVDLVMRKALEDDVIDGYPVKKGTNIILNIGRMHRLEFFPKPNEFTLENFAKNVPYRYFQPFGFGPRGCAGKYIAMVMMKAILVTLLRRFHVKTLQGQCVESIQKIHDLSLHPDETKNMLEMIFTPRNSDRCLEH
Estrogen receptor (Homo sapiens), sequence (P03372 whole entry, looked up): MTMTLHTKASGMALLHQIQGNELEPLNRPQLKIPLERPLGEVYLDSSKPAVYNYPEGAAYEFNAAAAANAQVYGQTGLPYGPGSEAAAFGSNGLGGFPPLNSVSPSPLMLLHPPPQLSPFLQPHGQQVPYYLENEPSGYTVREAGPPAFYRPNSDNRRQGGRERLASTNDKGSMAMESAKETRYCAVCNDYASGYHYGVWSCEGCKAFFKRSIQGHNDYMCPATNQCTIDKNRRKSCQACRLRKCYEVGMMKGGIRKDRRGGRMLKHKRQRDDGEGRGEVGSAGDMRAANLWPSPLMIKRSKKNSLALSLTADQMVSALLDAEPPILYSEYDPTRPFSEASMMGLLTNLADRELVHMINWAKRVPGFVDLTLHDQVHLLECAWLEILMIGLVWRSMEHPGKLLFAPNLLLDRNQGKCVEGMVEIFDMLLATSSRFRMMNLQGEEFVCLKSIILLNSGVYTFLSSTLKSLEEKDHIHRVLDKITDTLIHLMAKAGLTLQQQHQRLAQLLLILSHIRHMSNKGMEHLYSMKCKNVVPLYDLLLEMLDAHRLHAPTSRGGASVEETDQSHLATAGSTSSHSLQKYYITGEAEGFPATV
Peroxisome proliferator-activated receptor gamma (Homo sapiens), sequence (P37231 whole entry, looked up): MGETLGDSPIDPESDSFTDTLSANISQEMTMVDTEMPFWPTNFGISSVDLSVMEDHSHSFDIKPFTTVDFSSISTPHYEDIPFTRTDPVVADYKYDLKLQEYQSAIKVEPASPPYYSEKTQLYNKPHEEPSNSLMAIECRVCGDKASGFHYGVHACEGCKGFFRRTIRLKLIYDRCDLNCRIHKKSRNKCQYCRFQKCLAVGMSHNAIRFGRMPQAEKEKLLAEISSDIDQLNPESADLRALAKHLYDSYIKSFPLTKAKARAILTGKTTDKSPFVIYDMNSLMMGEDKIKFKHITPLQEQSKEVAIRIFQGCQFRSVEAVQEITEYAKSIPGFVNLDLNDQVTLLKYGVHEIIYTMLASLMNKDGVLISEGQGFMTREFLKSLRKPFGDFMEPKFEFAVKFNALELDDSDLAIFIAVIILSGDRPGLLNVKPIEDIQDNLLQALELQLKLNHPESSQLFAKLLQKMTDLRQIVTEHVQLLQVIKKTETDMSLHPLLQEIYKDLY
Aryl hydrocarbon receptor (Homo sapiens), sequence (P35869 whole entry, looked up): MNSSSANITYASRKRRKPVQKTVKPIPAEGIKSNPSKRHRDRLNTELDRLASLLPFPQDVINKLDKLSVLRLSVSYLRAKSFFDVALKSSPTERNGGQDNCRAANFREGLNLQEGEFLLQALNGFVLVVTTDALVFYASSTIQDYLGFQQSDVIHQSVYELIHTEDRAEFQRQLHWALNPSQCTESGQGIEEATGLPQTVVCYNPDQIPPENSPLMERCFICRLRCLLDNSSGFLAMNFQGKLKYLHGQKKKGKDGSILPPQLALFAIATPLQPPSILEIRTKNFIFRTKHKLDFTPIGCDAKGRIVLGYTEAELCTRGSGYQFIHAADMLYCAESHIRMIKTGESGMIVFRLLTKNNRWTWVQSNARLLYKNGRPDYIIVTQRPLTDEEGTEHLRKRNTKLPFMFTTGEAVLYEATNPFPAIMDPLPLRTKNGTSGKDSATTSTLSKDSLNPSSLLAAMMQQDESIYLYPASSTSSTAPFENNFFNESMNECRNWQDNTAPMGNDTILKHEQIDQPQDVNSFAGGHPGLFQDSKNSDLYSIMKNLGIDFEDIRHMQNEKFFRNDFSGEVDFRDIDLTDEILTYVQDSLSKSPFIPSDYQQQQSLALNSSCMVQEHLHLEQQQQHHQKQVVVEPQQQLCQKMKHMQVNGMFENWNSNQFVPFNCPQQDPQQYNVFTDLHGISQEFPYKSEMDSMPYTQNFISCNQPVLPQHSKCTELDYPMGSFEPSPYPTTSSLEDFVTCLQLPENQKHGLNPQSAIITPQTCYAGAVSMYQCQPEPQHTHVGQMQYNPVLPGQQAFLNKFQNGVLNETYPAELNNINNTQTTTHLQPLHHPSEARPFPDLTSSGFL

| Structure (SMILES) | Potency [1] | Potency [2] | Potency [3] | Potency [4] | Potency [5] | Potency (Aromatase (Homo sapiens)) | Potency [6] | Potency [7] | Potency [8] | Potency [9] | Potency [10] | Potency [11] | Potency [12] | Potency [13] | Potency [14] | Potency [15] | Potency [16] | Potency [17] | Potency [18] |
| --- | --- | --- | --- | --- | --- | --- | --- | --- | --- | --- | --- | --- | --- | --- | --- | --- | --- | --- | --- |
| CCCCCl | inactive | inactive | inactive | inactive | inactive | inactive | inactive | inactive | inactive | inactive | inactive | inactive | inactive | inactive | inactive | inactive | – | – | – |
| ClCc1ccccc1Cl | inactive | inactive | inactive | inactive | inactive | inactive | inactive | inactive | inactive | inactive | inactive | inactive | – | inactive | inactive | inactive | – | – | – |
| Cc1ccccc1 | inactive | inactive | inactive | inactive | inactive | inactive | inactive | inactive | inactive | inactive | inactive | inactive | – | inactive | inactive | inactive | – | – | – |
| CC(C)CCON=O | inactive | inactive | inactive | inactive | inactive | inactive | inactive | inactive | inactive | inactive | inactive | inactive | inactive | inactive | inactive | inactive | – | – | – |
| CCc1cnc(C2=NC(C)(C(C)C)C(=O)N2)c(C(=O)O)c1 (centres undefined) | inactive | inactive | inactive | inactive | inactive | inactive | inactive | inactive | inactive | inactive | inactive | inactive | inactive | inactive | inactive | inactive | – | – | – |
| FC(F)OC(F)(F)C(F)Cl (centres undefined) | inactive | inactive | inactive | inactive | inactive | inactive | inactive | inactive | inactive | inactive | inactive | inactive | inactive | inactive | inactive | inactive | – | – | – |
| CCCC[P+](CC)(CCCC)CCCC (tested in a mixture with another compound) | inactive | inactive | inactive | inactive | inactive | inactive | inactive | inactive | inactive | inactive | inactive | inactive | – | inactive | inactive | inactive | – | – | – |
| Nc1cc(Cl)cc(C(=O)O)c1Cl | inactive | inactive | inactive | inactive | inactive | inactive | inactive | inactive | inactive | inactive | inactive | inactive | – | inactive | inactive | inactive | – | – | – |
| C=C(Cl)Cl | inactive | inactive | inactive | inactive | inactive | inactive | inactive | – | inactive | inactive | – | inactive | – | inactive | inactive | inactive | inactive | inactive | – |
| O=C(NCNC(=O)NC1C(=O)NC(=O)N1CO)NC1C(=O)NC(=O)N1CO (centres undefined) | inactive | inactive | inactive | inactive | inactive | inactive | inactive | inactive | inactive | inactive | inactive | inactive | inactive | inactive | inactive | inactive | – | – | – |
| NP(N)(=O)NC(=O)c1ccc(F)cc1 | inactive | inactive | inactive | inactive | inactive | inactive | inactive | – | inactive | inactive | – | inactive | inactive | inactive | inactive | inactive | inactive | – | – |
| O=C(O)c1cc(Cl)ccc1Cl | inactive | inactive | inactive | inactive | inactive | inactive | inactive | inactive | inactive | inactive | inactive | inactive | – | inactive | inactive | inactive | – | – | – |
| CC(C)(C)N(NC(=O)c1ccc(Cl)cc1)C(=O)c1ccccc1 | 3.42 µM (active) | inactive | inactive | inactive | – | inactive | 7.65 µM (active) | inactive | 17.1 µM (active) | inactive | inactive | inactive | inactive | inactive | inactive | inactive | inactive | – | – |
| O=[N+]([O-])O[C@H]1CO[C@H]2[C@@H]1OC[C@H]2O[N+](=O)[O-] | inactive | inactive | inactive | inactive | inactive | inactive | inactive | inactive | inactive | inactive | inactive | inactive | inactive | inactive | inactive | inactive | inactive | – | inactive |
